This test concerns Plasmodium falciparum. The test is described as follows: Primary screen in NF54 nanoGlo assay, in single point, at 2uM, 72h; a lower Z score goes with more inhibition. The conditions noted are these: timepoint 72 hour. The test is classed as functional, Erythrocyte.

Several values for one entry are separate records, joined by “and”; a condition that tells them apart may be missing. Identical values can stand only once. Hit rate of the full screen: of about 150,000 compounds, about 540 (0.36%) showed an effect of 50% or more. The full list was thinned out, with strong results kept by preference.

Turning to `CCNC(=O)c1cc(NCCc2nccn2Cc2ccccc2)ccn1`, the “% Inhibition” value was found to be -9% and the Z score was 0.95.
Consider `OCc1cc(CO)c(O)c(CCc2ccccc2)n1`, for which the “% Inhibition” value is -7% and the Z score came out at 1.32.
Turning to `Cc1cc(NC(=O)c2ccc(Cl)c(F)c2)nc(=O)[nH]1`, the “% Inhibition” value is recorded as -4% and the Z score came to 0.38.
For `C#CCOCC(O)CN(Cc1c(-c2ccccc2)noc1N1CCC(C)CC1)CC1CCCO1` (stereo not drawn), the “% Inhibition” value came out at 59% and the Z score is recorded as 1.43.
For the molecule `Cc1cccc2ncnc(N(C)C3CC[S+]([O-])CC3)c12` (stereo not drawn), the “% Inhibition” value was 3% and the Z score is recorded as -0.52.
For the molecule `O=C(Cc1ccc2[nH]c(=O)[nH]c2c1)N1CCOC[C@@H]1CC1CCC1`, the “% Inhibition” value is on record as 2% and the Z score is given as -0.19.
Take `FC(F)(F)c1ccc(-c2nc(CN(Cc3ccccc3)Cc3ccccc3)cs2)cc1`: the “% Inhibition” value was 0% and the Z score is listed as 0.08.
`CCN(CC)CC(O)COc1c(Br)cc(C(C)(C)c2cc(Br)c(OCC(O)CN(CC)CC)c(Br)c2)cc1Br` (stereo not drawn): the “% Inhibition” value worked out at 99% and the Z score came to -13.36.
As to `CC1CC(C(=O)N[C@@H](C)c2cnccn2)CC(C)(C)C1` (stereo partly drawn), the “% Inhibition” value was 8% and the Z score is recorded as -0.99.
Consider `CNc1cc(C)nc(N2C[C@H](C)[C@@](O)(C3CC3)C2)n1`, for which the “% Inhibition” value was 7% and the Z score is on record as -1.4.
Take `Cc1nn(C)cc1CN(Cc1ccncc1)C1CCCCC1`: the “% Inhibition” value is 8% and the Z score is recorded as -1.12.
For the molecule `COc1ccc(C(=O)c2cnc3cc(Cl)ccc3c2-c2ccccc2)cc1`, the “% Inhibition” value is -12% and the Z score is 1.39.
On to `Cc1cccc(C(=O)ON2C(=O)CCC2=O)c1`, for which the “% Inhibition” value amounted to 39% and the Z score is listed as 1.28.
For the molecule `CC[C@H]1CN2C=NC(N3CCN(C(=O)Cc4ccccc4)CC3)=CC2=N1`, the “% Inhibition” value stood at 56% and the Z score turned out to be -2.27.
Taken in the same sequence, the figures for `O=C(CCc1conc1-c1cccc(F)c1)NC1CC1` were -8% and 1.59.
In the same order, the values of `COCCCN(Cc1ccc(C(O)(c2ccc(OC)cc2)c2ccc(OC)cc2)o1)Cc1ccccc1OC` are 3% and -0.38.
Turning to `CC1CN(C(CNCc2cnn(C)c2)c2cccs2)CCO1` (stereo not drawn), the “% Inhibition” value is reported as -9% and the Z score is recorded as 0.92.
Take `Cc1nccn1CC(=O)N[C@@H](C)C1=CCCCC1`: the “% Inhibition” value is reported as 3% and the Z score is on record as -0.38.
Consider `O=C(Cn1nnc2ccccc21)N(Cc1nc(-c2ccccc2)cs1)C1(C(=O)Nc2ccc3c(c2)OCO3)CCCC1`, for which the “% Inhibition” value is recorded as -7% and the Z score is 0.77.
Take `COCCN1CCC(CN(Cc2ccncc2)Cc2cc(C)c(C)o2)CC1`: the “% Inhibition” value was found to be -30% and the Z score was 4.08.
Taken in the same sequence, the figures for `COc1ccc(NC(=O)C2(N(Cc3ccccc3)C(=O)Cn3nnc4ccccc43)CCCCC2)cc1` were 44% and -1.28.
Turning to `Cc1[nH]c2ncnc(NC(=O)c3cccc(-n4ccnn4)c3)c2c1C`, the “% Inhibition” value came to 65% and the Z score is reported as -1.3.
In the case of `C[C@H]1CCN(Cc2ccncc2)CCN1Cc1ccccc1`, the “% Inhibition” value is recorded as -16% and the Z score worked out at 3.16.
With `COc1cccc(N2CCC(N3CCC4(CC3)CNC(=O)O4)CC2)c1`, the “% Inhibition” value stood at -2% and the Z score was 0.35.
Taken in the same sequence, the figures for `CN1C(=O)c2ccccc2O[C@H]2CN(Cc3cc(-c4ccccc4)no3)C[C@H]21` were 4% and -0.65.
On to `COc1ccc(C2=CN(CC(=O)c3ccc(Cl)cc3)C3=CCCCCN23)cc1`, for which the “% Inhibition” value is recorded as 37% and the Z score was determined as -3.83.
Regarding `CCOc1cc(CNc2cc(C)ccc2C)cc(Br)c1OCC(=O)Nc1ccccc1`, the “% Inhibition” value is -2% and the Z score came out at 0.3.
Taken in the same sequence, the figures for `O=C(c1nc2ccccc2[nH]1)N1CCN(c2ccccc2F)CC1` were -1% and 0.23.
For the molecule `COC1(C)CCN(C(=O)c2ccon2)CC1`, the “% Inhibition” value is listed as -4% and the Z score is reported as 0.52.
In the case of `CN(C)c1cncc(-c2cc(O)cc(CC[C@H]3CCCCN3)c2)n1`, the “% Inhibition” value was -2% and the Z score worked out at 0.33.
In the case of `Cc1nc(-c2c(C)c(C)nn(C)c2=O)sc1C(=O)NC[C@H](C)N1CCc2ccccc21`, the “% Inhibition” value is reported as 31% and the Z score came out at -3.46.
Turning to `Cc1ccccc1-n1c(=O)n(C2CCCCC2)c(=O)c2c1ncn2Cc1ccccc1`, the “% Inhibition” value is listed as -1% and the Z score stood at 0.09.
`COc1ccc(C(=O)Nc2ccc3nc4c(c(Nc5ccc(OC)c(OC)c5)c3c2)CCCC4)c(OC)c1`: the “% Inhibition” value was determined as -8% and the Z score is recorded as 0.97.
Turning to `COc1cccc(-c2nc(C)c(C(=O)Nc3n[nH]c(CC(C)C)n3)s2)c1`, the “% Inhibition” value (2 µM) is 82% and 77%.
Turning to `Cn1nnc(C(=O)N2CCC(c3ccccc3)(N3CCCC3)CC2)n1`, the “% Inhibition” value is 7% and the Z score stood at -1.29.
As to `Cn1c(-c2ccccc2)cn2cc(-c3ccc(F)cc3)nc12`, the “% Inhibition” value was 38% and the Z score is -0.19.
As for `CC(C)c1cc(CN(Cc2cc(C(C)C)c(O)c(C(C)C)c2)C2CCCCC2)cc(C(C)C)c1O`, the “% Inhibition” value turned out to be 95% and the Z score was -12.83.
In the same order, the values of `CC=Cc1ccc(OCC(=O)Nc2cccc(NC(=O)Nc3ccccc3)c2)c(OC)c1` are -7% and 0.59.
As to `COC(=O)[C@@H]1C[C@@H](O)CN1Cc1ccncc1Cl`, the “% Inhibition” value turned out to be -4% and the Z score was 0.5.
Consider `CN(c1cnn(C)c1)S(=O)(=O)c1ccccc1`, for which the “% Inhibition” value is recorded as -12% and the Z score turned out to be 1.93.
On to `CCc1cnc(C)nc1N1CCC(N2CC(n3nc(C)cc3C)C2)CC1`, for which the “% Inhibition” value is 6% and the Z score was determined as -1.11.
In the case of `Cc1ccc(C(=O)C[n+]2cc(-c3ccc(-c4ccccc4)cc3)n(C)c2N)cc1`, the “% Inhibition” value is 42% and the Z score is listed as -0.38.
In the same order, the values of `CC[C@@](C)(CNC(=O)COCc1cccc(OC)c1)N1CCOCC1` are -4% and 0.5.
As for `Cc1nsc2ncc(C(=O)N3CCCCC3)c(N3CCC(C(=O)Nc4cc(F)ccc4F)CC3)c12`, the “% Inhibition” value stood at 5% and the Z score was found to be -0.78.
In the case of `OC(CN1CCOC2CCCCC21)Cn1cccn1` (stereo not drawn), the “% Inhibition” value worked out at -5% and the Z score is 0.7.
Turning to `CC1(C)CCCN1S(=O)(=O)c1onc(C2CC2)c1Cl`, the “% Inhibition” value turned out to be -3% and the Z score is listed as 0.41.
In the same order, the values of `CCOc1cc(C(c2c(C)n(C)n(-c3ccccc3)c2=O)c2c(C)n(C)n(-c3ccccc3)c2=O)ccc1OCc1ccccc1` are 75% and -5.78.
Taken in the same sequence, the figures for `Cc1cccc(C(=O)N=C(N)Nc2nc3ccccc3s2)c1` were -8% and 0.72.
In the case of `COc1cccc(-c2cc(O)cc(CC[C@H]3CCCCN3)c2)n1`, the “% Inhibition” value was 80% and the Z score is given as -13.26.
Take `O=C(c1ccc(-c2noc(C(F)(F)F)n2)cc1)N1CCC1`: the “% Inhibition” value is recorded as 29% and the Z score is reported as -3.23.
Turning to `COc1cc(C)c(S(=O)(=O)N2CCc3cc4ccccc4nc32)cc1C`, the “% Inhibition” value is on record as -10% and the Z score is listed as 1.11.
Consider `CN(CC(c1ccccc1)c1ccccc1)[C@H]1COC[C@@H]1O`, for which the “% Inhibition” value is recorded as -10% and the Z score stood at 1.87.
Take `COc1nccnc1-c1cc(O)cc(CC[C@H]2CCCCN2)c1`: the “% Inhibition” value is given as -23% and the Z score is 3.42.
As for `CCn1ccc(C(=O)N2CC(N(Cc3cccnc3)S(C)(=O)=O)C2)n1`, the “% Inhibition” value is given as -4% and the Z score amounted to 0.78.
With `Cc1ccc[n+](Cc2ccc3ccccc3n2)c1`, the “% Inhibition” value is reported as 59% and the Z score is on record as -7.89.
As to `Cc1c(C2=NO[C@H]3C(=O)N(c4ccc5ccccc5c4)C(=O)[C@@H]23)cnn1C`, the “% Inhibition” value was determined as 50% and the Z score was -5.99.
In the case of `COc1cc2ccc1OCC(=O)N[C@@H](C)C(=O)N(C)CCCCN(C(=O)c1cc(Cl)cn1C)CCCNC2=O`, the “% Inhibition” value was -24% and the Z score is listed as 3.05.

In general, % Inhibition refers to the relative decrease from the control value, in per cent.

Values taken from ChEMBL document CHEMBL4888484, “Replenishing the malaria drug discovery pipeline: Screening and hit evaluation of the MMV Hit Generation Library 1 (HGL1) against asexual blood stage Plasmodium falciparum ,using a nano luciferase reporter read-out” (2022).
